DT40 TDP1 no CPT: qHTS for Inhibitors of human tyrosyl-DNA phosphodiesterase 1 (TDP1): qHTS in cells in absence of CPT; DT40 Tdp1-/- hTDP1 cells, no CPT, ATP luminescence, 48 h; Potency, µM (titrated, usually from 46.2 µM), inactives show top-dose activity change, negative = growth inhibition, actives largely listed as inhibitors; 420,000 compounds, 15% hits; further: on the % scale 0 is the no-effect control and ±100 the full control effect; nearly all actives have a fitted effect of over 55% in size
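Readout: luminescence from CellTiter-Glo after 30 min in the dark at RT. Cells: DT40 Tdp1-/- with stable hTDP1, 400/well. Exposure: compounds alone, ≥48 hr, 37 °C.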
TGFb inhibitor: blocks TGF-b signaling; HepG2 CAGA-GFP TGF-b/SMAD3 reporter, GFP fluorescence, 18 h; TGF-beta stimulated, 500 pg/mL final; Potency, µM (titrated, usually from 46.1 µM), for the others: top-dose activity, negative = inhibition, actives largely listed as inhibitors; 410,000 compounds, 1.2% hits; further: on the % scale 0 is the no-effect control and ±100 the full control effect; nearly all actives have a fitted effect of over 65% in size
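HEPG2 CAGA-GFP reporter cells (1000/well, DMEM with 1% FBS) received compounds, then recombinant TGF-beta at 500 pg/mL final for 18 hours at 37 degrees C. Per-cell GFP summed per well was normalised to unstimulated and stimulated DMSO controls before curve fitting.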
DT40 TDP1 CPT: DT40-hTDP1 cell growth loss with CPT | chicken DT40 Tdp1-/-;hTDP1 cells + 20 nM CPT, ATP luminescence, 48 h | Potency, µM (doses to about 46.2 µM), for the others: at the highest dose activity change, negative = growth inhibition, actives largely listed as inhibitors | 420,000 compounds, 12% hits | AID 686979; further: on the % scale 0 is the no-effect control and ±100 the full control effect; nearly all actives have a fitted effect of over 55% in size
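Cell growth measured by CellTiter-Glo luminescence after a minimum 48 h, 37 C compound exposure with 20 nM CPT in Tdp1-knockout DT40 cells stably expressing hTDP1, seeded 400/well; qHTS titration format.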
HT1080 IDH1KD tx: HT-1080 IDH1 knockdown cell toxicity (counter line). HT-1080 IDH1 knockdown viability, ATP luminescence, 48 h. Potency, µM (titrated, usually from 46.1 µM), without a hit: top-dose activity, negative = toxicity, most hits filed as cytotoxic. 360,000 compounds, 2% hits. AID 686971;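 further: 0% = DMSO wells and -100% = cell-free medium wells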
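In this qHTS, HT-1080 cells depleted of IDH1 are exposed for 48 h at 37 °C to compound titrations. Toxicity is scored from CellTiter-Glo luminescence, with DMSO as full viability and medium alone as none.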
HepG2 viability: counter-screen for TGF-b inhibitors: cytotoxicity in HepG2 cells. 410,000 compounds, 0.76% hits. HepG2 CAGA-GFP viability, ATP luminescence, 18 h. Potency, µM (doses to about 46.1 µM), without a hit: at the top dose activity change, negative = cytotoxicity, most hits filed as cytotoxic
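CellTiter-Glo luminescence gave cytotoxicity after 18 hours at 37 degrees C. The cells were HepG2 CAGA-GFP in 1% FBS DMEM, stimulated with 500 pg/mL TGF-beta after compound addition. %Activity was normalised to no-cell wells (complete cell-killing) and DMSO (no toxicity), and curves were fitted and classified.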
HT1080-NT tox: kills 2HG-producing HT-1080-NT fibrosarcoma cells; HT-1080-NT fibrosarcoma viability, CellTiter-Glo ATP luminescence, 48 h; Potency, µM (doses to about 46.1 µM), inactives show at the highest dose activity, negative = less viability, actives largely listed as cytotoxic; 360,000 compounds, 1.6% hits;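 further: NT is the 2HG producing partner of a matched IDH1 knockdown line; 0% = DMSO-treated cells and -100% = media-only wells without cells; nearly all actives have a fitted effect of over 55% in size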
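HT-1080-NT; 750 cells/well; 5% FBS RPMI; 48 h compound, 37 degrees C; CellTiter-Glo luminescence; curve fitting and curve-class assignment.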
Active calls of the source: *; ? = inconclusive; · = no result given; ! = not confirmed by another sample; [ ] = another dose, or the depositor's remark. Only some compounds are listed: those with a hit (about 17% of all), similar ones and a draw of the others. The call rests on the fitted dose curve; in most records, active means well fitted curve in the direction sought with a large enough effect; inconclusive means small, poorly fitted or top-dose-only effect, or another doubt; inactive means no such curve, though single readings can be large; an effect the other way counts as inactive or inconclusive. Potency means the concentration at half of the fitted maximal effect.

SMILES	DT40 TDP1 no CPT	TGFb inhibitor	DT40 TDP1 CPT	HT1080 IDH1KD tx	HepG2 viability	HT1080-NT tox
CC(C)(CNC(=O)c1cccc(NS(=O)(=O)c2ccc(Br)cc2)c1)N1CCOCC1	?	0%	-1%	-2%	-18%	7%
CCCC(=O)NC(c1ccco1)c1cc(Cl)c2cccnc2c1O (configuration not stated)	4.6µM*	-3%	3.7µM*	10µM*	-17%	?
COc1cc2c(NC3CCN(C)CC3)nc(N3CCN(C)CC3)nc2cc1OCCCN(C)C	?	9%	?	·	-31%	·
CCCCOc1ccc(Cn2c(=O)oc3ccc(C)cc32)cc1	?	3%	?	·	-10%	·
COc1ccc(CCNC(=O)c2ccc(Cn3c(SCc4ccccc4)nc4cccnc43)cc2)cc1	2.9µM*	-21%	?	·	-18%	·
O=C(CSc1nc2ccccc2n1Cc1ccccc1)N1CCN(c2ccc(F)cc2)CC1	-23%	-4%	-14%	·	2%	·
Cc1ccccc1-c1cc(C(=O)NCC2CC2)nn1CC1CC(c2cccc([N+](=O)[O-])c2)=NO1 (configuration not stated)	16µM*	?	?	-14%	-2%	-11%
O=C(Cc1ccc(Cl)cc1)Nc1ccc(N2CCN(C(=O)c3ccco3)CC2)c(Cl)c1	23µM*	0%	15µM*	?	-22%	?
COc1ccc2c(c1)-c1ccccc1S(=O)(=O)N2C	?	-24%	?	-2%	3%	-2%
CC(=O)c1ccc(N2CCN(c3ccc(S(=O)(=O)NCCCN(C)C)cc3[N+](=O)[O-])CC2)cc1	23µM*	?	23µM*	-20%	-60%	2%
CCC(C)Nc1nc2c(c(=O)[nH]c(=O)n2C)n1CCOc1ccccc1 (configuration not stated)	?	-2%	21µM*	-11%	-19%	-15%
COc1ccccc1N1CCN(CCCCOc2c(OC)cccc2OC)CC1	-20%	0%	?	-23%	-34%	-12%
O=C(c1cc([N+](=O)[O-])[nH]n1)N1CCSCC1	2%	1%	30%	1%	4%	18%
CCCN(CC(=O)Nc1ccccc1C)C(=O)COc1c(Cl)cccc1Cl	-25%	4%	-15%	-7%	4%	1%
O=S(=O)(c1ccc(Br)cc1)c1nc(-c2cccs2)oc1SCc1ccc(F)cc1	?	-15%	?	·	-1%	·
O=C(COc1ccc(Br)cc1Cl)N1CCN(c2ccccn2)CC1	-7%	-11%	-1%	26%	-5%	21%
OCC1(Cc2ccc(Cl)cc2)CCN(CCCc2ccccc2)CC1	23µM*	?	?	?	-64%	?
O=C(C[n+]1ccc2ccccc2c1)c1ccc2ccc3ccccc3c2c1	4.1µM*	·	3.3µM*	?	·	?
Cc1cc(C)cc(C(=O)NCCc2csc(-c3ccc(C(F)(F)F)cc3)n2)c1	21µM*	-3%	?	·	0%	·
CCN(C[C@H]1N[C@@](CC)(C(=O)OC)[C@H]2C(=O)N(Cc3ccccc3)C(=O)[C@@H]12)C(=O)Nc1ccc(C)cc1	?	-21%	?	-6%	-25%	-1%
Cc1cccc(CS(=O)(=O)c2ncc(Cl)c(C(=O)NCc3ccccc3)n2)c1	2.6µM*	3.2µM*	3.3µM*	?	3.5µM*!	26µM*
COc1ccc(CN(C(=O)c2snc(C(N)=O)c2N)C(C(=O)NC2CCCC2)c2ccc(OC)c(OC)c2)cc1 (configuration not stated)	?	8%	?	-1%	-1%	3%
CCC(Oc1ccc(F)cc1)C(=O)Nc1cc(-c2ccc(C)cc2)no1 (configuration not stated)	?	?	?	·	-9%	·
Cc1c(C(=O)NCc2ccccc2C(F)(F)F)sc(=O)n1Cc1ccc(F)cc1	?	-19%	21µM*	-16%	-19%	-21%
COC(=O)C1=CN(c2ccc(F)cc2)C(N)=C(C#N)C1c1ccc(-c2ccccc2)cc1 (configuration not stated)	5.8µM*	·	7.3µM*	10µM*	·	10µM*
SMILES	DT40 TDP1 no CPT	TGFb inhibitor	DT40 TDP1 CPT	HT1080 IDH1KD tx	HepG2 viability	HT1080-NT tox
COc1cc(-c2nc(C)cnc2C)cc2c1OCCN(C(=O)Cn1nc(-c3ccccc3)c3ccccc3c1=O)C2	2%	·	-6%[9.04 µM]	·	·	·
COc1ccc(OC)c(C2(O)CSC(=Nc3cccnc3)N2Cc2ccco2)c1 (configuration not stated)	18µM*	-11%	15µM*	2%	-3%	8%
C/C(CCc1ccc2c(c1)OCO2)=N\NC(=O)c1ccccc1Br	-14%	-2%	18%	5%	-12%	21%
Cc1cccc(C)c1OCC(=O)NCC1CCCO1 (configuration not stated)	14%	-1%	17%	7%	-33%	-6%
Cc1cc(Nc2nc3ccccc3nc2Cl)n(-c2ccccc2)n1	16µM*	-11%	18µM*	13µM*	-1%	?
CCc1ccc(OCCCC(=O)Nc2ccc(S(N)(=O)=O)cc2)cc1	-28%	?	2%	-4%	2%	-9%
C[C@H]1CN([C@@H](C)CO)S(=O)(=O)c2ccc(-c3cncnc3)cc2O[C@H]1CN(C)C(=O)NC1CCCC1	-7%	2%	1%	2%	-3%	-1%
O=C(c1cc(-c2ccncc2)nc2ccc(Br)cc12)N1CCN(Cc2ccc3c(c2)OCO3)CC1	23µM*	5%	?	4%	12%	1%
CCN1C(=O)[C@H]2[C@@H](c3ccc(-c4ccc(C(C)=O)cc4)cc3)N3CCCC[C@@]3(C(=O)OC)[C@H]2C1=O	12µM*	-6%	?	4%	-8%	2%
COc1ccc(-n2c(=O)c(CCC(=O)N3CCC(C)CC3)nc3ccccc32)cc1	?	-14%	18µM*	0%	-11%	-1%
Cc1c(Cl)cccc1NC(=O)CN1C(=O)CCn2nc(-c3cccn3C)cc21	-24%	20%	-6%	·	-8%	·
CCCCNC(=O)CCC(=O)NNc1nc2ccccc2c2nc(-c3ccccc3)nn12	23µM*	-18%	?	-10%	-8%	-17%
O=C(C1CC1)N1CCN(c2nc3ccccc3s2)CC1	-11%	-4%	-24%	0%	-17%	0%
COC(=O)c1cc(S(=O)(=O)Nc2ccc(C)cn2)c[nH]1	-1%	9%	-23%	5%	1%	-3%
COCCCn1c(=O)c2sccc2n(Cc2cccc(C)c2)c1=O	?	6%	?	-1%	1%	3%
Fc1ccccc1COc1ccc(/C=N/NC(=S)NCc2ccccc2)cc1	13µM*	-18%	12µM*	-7%	-3%	-9%
COCCCn1c(SCC(=O)N2CCOCC2)nc2ccccc2c1=O	-18%	-4%	-17%	2%	11%	13%
